# PubChem BioAssay (NCI)
# This is part of a sample that, as a whole, favours compounds with a hit. Of some 83,000 tested, about 20% had one in any assay.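 In brief: 96-well plates, 48 h treatment, single concentration, percent growth endpoint.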 A number with no mark means an inactive call. Activity calls are given as the source filed them. The calls were made as follows: active = growth percent below 10; inactive = the rest.
# Assays:
# Assay in all cases: NCI-60 one-dose screen, 48 h (100 = growth as untreated, 0 = no growth, -100 = all killed)
# Details in all cases: 10 µM unless noted
# HT29 colon = test system: HT29 colon
# SNB-75 CNS = test system: SNB-75 CNS
# SNB-19 CNS = test system: SNB-19 CNS
# U251 CNS = test system: U251 CNS
# PC-3 prostate = test system: PC-3 prostate
# SK-MEL-5 melanoma = test system: SK-MEL-5 melanoma
# UACC-62 melanoma = test system: UACC-62 melanoma
# LOX IMVI melanoma = test system: LOX IMVI melanoma
# SK-MEL-28 melanoma = test system: SK-MEL-28 melanoma
# SK-MEL-2 melanoma = test system: SK-MEL-2 melanoma
# EKVX NSCLC = test system: EKVX NSCLC
# SN12C renal = test system: SN12C renal
# UO-31 renal = test system: UO-31 renal
# TK-10 renal = test system: TK-10 renal
# ACHN renal = test system: ACHN renal
# CAKI-1 renal = test system: CAKI-1 renal
# A498 renal = test system: A498 renal
# CCRF-CEM leukemia = test system: CCRF-CEM leukemia
# MOLT-4 leukemia = test system: MOLT-4 leukemia
Structure (SMILES),growth (HT29 colon),growth (SNB-75 CNS),growth (SNB-19 CNS),growth (U251 CNS),growth (PC-3 prostate),growth (SK-MEL-5 melanoma),growth (UACC-62 melanoma),growth (LOX IMVI melanoma),growth (SK-MEL-28 melanoma),growth (SK-MEL-2 melanoma),growth (EKVX NSCLC),growth (SN12C renal),growth (UO-31 renal),growth (TK-10 renal),growth (ACHN renal),growth (CAKI-1 renal),growth (A498 renal),growth (CCRF-CEM leukemia) [%],growth (MOLT-4 leukemia)
O=C1Cc2cc(CCn3cncn3)c(Cl)cc2N1,97.1%,63.6%,74.4%,73.4%,86.4%,40.1%,68.2%,81%,67.2%,71.3%,29.5%,55.8%,66%,122%,74.6%,60%,47.1%,–,–
Cc1nn(-c2ccccc2)c2ncc3c(c12)C(=O)N(Cc1ccccc1)C3=O,53.5%,-27.1% (active),47.9%,8.03% (active),75.2%,99.5%,75%,37.2%,91.9%,113%,37.3%,23.7%,-30.5% (active),-26% (active),-21.7% (active),-0.521% (active),-10.2% (active),–,–
O=C(CCc1nnc2sc(-c3ccc(Cl)cc3Cl)nn12)c1nc2ccccc2[nH]1,-12.9% (active),-45.8% (active),7.75% (active),-83.1% (active),-38.5% (active),-70.2% (active),-85.1% (active),-58% (active),-60.1% (active),-68.9% (active),-29.7% (active),-36.7% (active),-72.6% (active),-83.2% (active),-89.7% (active),-54.2% (active),-74.9% (active),10.9,1.48% (active)
Cc1nn(-c2ccc(Cl)cc2)c2nc3c(nc12)C(=O)c1ccccc1-3,65.1%,95.5%,87.2%,47%,54.9%,65.8%,55.2%,51.2%,28.4%,79.7%,49.6%,78.8%,110%,94.1%,65.1%,82.9%,-3.2% (active),–,–
O=C1NC(=O)/C(=C\c2ccccc2)C2=C1CCCC2,104%,102%,88%,2.63% (active),20.3%,-78.7% (active),30%,-58.4% (active),36.3%,-74.2% (active),95%,-64.7% (active),-46.7% (active),0.712% (active),15.7%,7.29% (active),101%,35.8,38.1%
COc1ccc(-c2c3c(nn2-c2ccc(N)cc2)CCc2cnoc2-3)cc1OC,93.6%,79.4%,90.3%,89.1%,64.3%,76%,80%,86.4%,116%,101%,102%,92.4%,62.1%,88.5%,81.7%,82.1%,85.3%,61.5,86.4%
COc1ccc(-n2nc3c(c2-c2ccc(OC)c(OC)c2)-c2oncc2CC3)cc1,80%,94.2%,96.9%,85.3%,88.3%,81.8%,73.3%,58.1%,75.1%,92.8%,92.6%,88.4%,79.1%,103%,55.7%,80.6%,83.5%,50.4,72.6%
COc1ccc(C(=O)/C=C/c2c(Cl)nc3c(c(C)nn3-c3ccccc3)c2-c2ccc(Br)cc2)cc1,100%,88.2%,101%,110%,107%,101%,91.8%,96.4%,106%,93.8%,109%,99.4%,88.1%,106%,101%,100%,112%,–,–
COc1ccc2c(c1)nc(N)c1c3cc(C)c(C)cc3cn21,37.9%,92.8%,77.5%,53.9%,90.3%,58.8%,44%,75.4%,81.1%,84.4%,72%,84.1%,59.6%,108%,71.4%,59.2%,79.7%,70.9,69.2%
NC(=O)NN=C(C1CC1)C1CC1,103%,92.6%,106%,98.4%,112%,111%,110%,95.9%,116%,110%,103%,108%,82.1%,101%,95.4%,103%,107%,125,82.8%
Cc1nn(-c2ccc(Cl)cc2)c2nc3c(nc12)c(=O)oc1ccccc13,99.7%,92.1%,100%,93.9%,106%,114%,102%,101%,110%,107%,108%,101%,101%,107%,99.8%,98.3%,95%,–,–
Cn1cc(-c2csc(-c3cn(C)c4ncccc34)n2)c2cccnc21,98.7%,75.7%,94%,96%,86.9%,84.9%,79.4%,95%,101%,107%,86.6%,93.1%,91.9%,92.2%,99.7%,83.3%,76.1%,87.3,95.7%
Cc1nn(-c2ccccc2)c(Cl)c1C(CC(=O)c1ccc(Cl)cc1)CC(=O)c1ccc(Cl)cc1,77%,86.8%,82.4%,82.2%,73.1%,89.7%,82.4%,81.8%,112%,89.1%,94.8%,85.2%,76.7%,104%,88.4%,76.4%,66.9%,–,–
Nc1nc(N)c([N+](=O)[O-])c(=O)[nH]1,98.6%,106%,108%,102%,94.5%,102%,105%,105%,107%,84.2%,121%,105%,80.8%,94.6%,98.7%,104%,97.9%,93.1,111%
Cc1ccc(NC(=O)CSc2nnc3n(Cc4ccccc4)c(=O)c4c(C)c(C(N)=O)sc4n23)cc1,35%,-46.4% (active),68.6%,38.3%,81.5%,77.1%,55.8%,59.9%,13.9%,44.4%,91.7%,58.5%,81.9%,-24.4% (active),75.6%,91.7%,6.08% (active),–,–
Cn1cc(-c2nc(-c3c[nH]c4ncc(F)cc34)cs2)c2cccnc21,112%,101%,108%,98.6%,104%,97.9%,89.1%,98%,111%,120%,84.3%,101%,100%,124%,93.7%,92.5%,109%,102,101%
c1ccc(-c2nn[nH]n2)c(-c2ccc(CN3CCN(c4nsc5ccccc45)CC3)cc2)c1,58.6%,91.1%,98.3%,85.5%,84.7%,97.2%,91.4%,102%,113%,120%,106%,92.6%,103%,103%,98.7%,84%,85.1%,–,–
